DAX1 inh-1: DAX1 (NR0B1) inhibitors, primary screen, cell-based, HEK293, Gal4-DAX1, luciferase luminescence | HEK293 Gal4-DAX1 luciferase reporter | AID 504766, 2011 | Nuclear receptor subfamily 0 group B member 1 (Homo sapiens), P51843 | inhibition, % at 6.75 µM | hit rate 0.99% among 340,000;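 active means inhibition above the mean over all tested compounds plus 3 SD, cut at about 4.2% in these data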;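 further: 0% = DAX1-transfected cells with DMSO and 100% = empty-vector control cells with DMSO; inhibition shows as a rise in luminescence from relieved DAX1 repression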
Target sequence (P51843 207-470 limits assumed): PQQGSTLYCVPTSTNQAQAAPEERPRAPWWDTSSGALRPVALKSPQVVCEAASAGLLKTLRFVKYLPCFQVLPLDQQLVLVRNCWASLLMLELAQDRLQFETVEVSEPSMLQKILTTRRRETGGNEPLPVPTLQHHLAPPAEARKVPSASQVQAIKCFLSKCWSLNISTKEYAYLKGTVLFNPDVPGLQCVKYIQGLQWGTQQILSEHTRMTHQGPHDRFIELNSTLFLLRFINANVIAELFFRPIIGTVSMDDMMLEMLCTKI
DAX1 inh-2: DAX1 (NR0B1) inhibitors on StAR promoter, primary screen, cell-based, luminescence, SF-1 (NR5A1), full-length DAX-1; AID 652010, 2013; inhibition, % at 6.8 µM; hit rate 1.1% among 370,000; HEK293T StAR-luciferase reporter, SF-1/DAX-1 repression relief;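 active means inhibition above the mean over all tested compounds plus 3 SD, cut at about 3.6% in these data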;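 further: 0% = DAX-1 cells with DMSO and 100% = cells lacking DAX-1 with DMSO; higher inhibition means more luminescence from relief of DAX-1 repression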
hcDAF12 agonist: H. contortus DAF-12 nuclear receptor activators, primary screen, cell-based, luminescence, HEK293, lit1-tk-luc reporter. activation, % at 6.8 µM. HEK293 hcDAF-12 lit1-tk-luc reporter; 0% DMSO, 100% Δ7-dafachronic acid. hit rate 1.4% among 370,000. AID 652067, 2013;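 active means activation above the mean of all tested compounds plus 3 SD, cut at about 5.5% in these data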;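 further: 100% = response to 3 µM Δ7-dafachronic acid high control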
hgDAF-12 ag: H. glycines DAF-12 receptor agonists, primary screen, cell-based, luminescence, HEK293, GAL4 fusion, UAS-luciferase. Nuclear hormone receptor DAF-12 (Heterodera glycines), GAL4 fusion. activation, % at 6.8 µM. hit rate 1.8% among 370,000. HEK293 GAL4-hgDAF12 UAS-luciferase reporter, agonist luminescence; normalized to butyrate control;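 active means activation above a cutoff set at the mean of all screened compounds plus 3 SD, cut at about 10% in these data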;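 further: 0% = DMSO wells and 100% = sodium butyrate wells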
ssDAF12 agonist: S. stercoralis DAF-12 nuclear receptor activators, primary screen, cell-based, luminescence, HEK293, GRIP1 co-expression, lit1-tk-luc; HEK293 ssDAF-12/GRIP1 lit1-tk-luc reporter; % of 3 µM dafachronic acid response; activation, % at 6.8 µM; hit rate 1% among 370,000; AID 652126, 2013;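 active means activation above the mean over all tested compounds plus 3 SD, cut at about 0.9% in these data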;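 further: 0% = DMSO-only wells and 100% = 3 µM delta7-dafachronic acid wells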
* hit, by the source's call. The list is not random: actives were taken first. Their share in the collection is about 4.1%.

`Oc1ccc(-c2cn3ccccc3n2)cc1O` gave DAX1 inh-1 1, DAX1 inh-2 2, hcDAF12 agonist 6.1*, hgDAF-12 ag 8 and ssDAF12 agonist 0.
Cc1nn(-c2ccccc2)c2sc(C(=O)O)cc12 was read as DAX1 inh-1 0, DAX1 inh-2 0, hcDAF12 agonist -1, hgDAF-12 ag 4 and ssDAF12 agonist -1.
Screening CCCCN(CC)C(=O)c1cc2cc3ccc(OC)cc3nc2o1 returned DAX1 inh-1 0, DAX1 inh-2 0, hcDAF12 agonist -2, hgDAF-12 ag 6 and ssDAF12 agonist -1.
Screening CN(Cc1ccccc1)c1ccc(C(CC(N)=O)NC(=O)c2ccc(Br)cc2)cc1[N+](=O)[O-] (centres undefined) returned DAX1 inh-1 0, DAX1 inh-2 -1, hcDAF12 agonist -2, hgDAF-12 ag -3 and ssDAF12 agonist -2.
For COc1cccc(C2c3cc4c(cc3OC(C)(N3CCCC3)C2C)OCO4)c1O (centres undefined) the results were DAX1 inh-1 -3, DAX1 inh-2 -4, hcDAF12 agonist 0, hgDAF-12 ag 5 and ssDAF12 agonist 0.
Screening O=C(Nc1ccc(Cl)c(C(F)(F)F)c1)C1Cc2c(-c3ccc4c(c3)OCO4)ccnc2O1 (centres undefined) returned DAX1 inh-2 0, hcDAF12 agonist -2, hgDAF-12 ag 2 and ssDAF12 agonist -1.
Screening CS(=O)(=O)Nc1ccc(C2=NN(S(C)(=O)=O)C(c3ccc4nccnc4c3)C2)cc1 (centres undefined) returned DAX1 inh-1 0, DAX1 inh-2 0, hcDAF12 agonist -1, hgDAF-12 ag 2 and ssDAF12 agonist 0.
`COc1ccc(C)cc1N(C(=O)c1cccc(F)c1)c1nc2ccccc2s1` gave DAX1 inh-1 0, DAX1 inh-2 0, hcDAF12 agonist 6.5*, hgDAF-12 ag 1 and ssDAF12 agonist 0.
Cc1ccc(Cl)cc1NC1=C/C(=N\S(=O)(=O)c2cccs2)c2ccccc2C1=O was read as DAX1 inh-1 0, DAX1 inh-2 0, hcDAF12 agonist 2, hgDAF-12 ag -3 and ssDAF12 agonist 1.0*.
`COc1ccc(OCC(=O)Nc2nccs2)cc1` gave DAX1 inh-1 -2, DAX1 inh-2 3, hcDAF12 agonist 6.1*, hgDAF-12 ag 8 and ssDAF12 agonist 0.
`COC1CCN(C(=O)C2CCC(=O)N(C3CCCCCC3)C2)CC1` (centres undefined) gave DAX1 inh-1 1, DAX1 inh-2 1, hcDAF12 agonist 6.3*, hgDAF-12 ag 5 and ssDAF12 agonist 0.
Screening O=S(=O)(Nc1cccc(-c2ccc(N3CCCCCC3)nn2)c1)c1ccc(C(F)(F)F)cc1 returned DAX1 inh-1 0, DAX1 inh-2 0, hcDAF12 agonist 6.4*, hgDAF-12 ag 5 and ssDAF12 agonist 0.
Screening Cc1ccccc1NC(=O)Cc1nc(COC(=O)c2ncc(Cl)c(Cl)c2Cl)cs1 returned DAX1 inh-1 2, DAX1 inh-2 1, hcDAF12 agonist 2, hgDAF-12 ag 1 and ssDAF12 agonist -1.
`COc1ccc2c(c1)CCCN2C(=O)C1CCCN(S(=O)(=O)c2cccc3ccccc23)C1` (centres undefined) gave DAX1 inh-2 1, hcDAF12 agonist -5, hgDAF-12 ag -5 and ssDAF12 agonist -2.
Cc1ccc(S(=O)(=O)Nc2cccc(-c3ccc(N4CCCCCC4)nn3)c2)cc1C was read as DAX1 inh-1 1, DAX1 inh-2 3, hcDAF12 agonist 2, hgDAF-12 ag 5 and ssDAF12 agonist -1.
Screening CC(=O)c1ccc(-n2c(-c3cc(-c4ccco4)[nH]n3)n[nH]c2=S)cc1 returned DAX1 inh-1 5.6*, DAX1 inh-2 0, hcDAF12 agonist -1, hgDAF-12 ag -2 and ssDAF12 agonist -1.
`CCn1c(=O)c(C(=O)NCc2ccc(F)cc2)c(O)c2ccccc21` gave DAX1 inh-1 4.7*, DAX1 inh-2 0, hcDAF12 agonist -1, hgDAF-12 ag -1 and ssDAF12 agonist -1.
Screening CN1CCCCC(NC(=O)c2ccc(Cl)cc2Cl)C1=O (centres undefined) returned DAX1 inh-2 0, hcDAF12 agonist 1, hgDAF-12 ag 1 and ssDAF12 agonist -1.
Screening CC(C)(C)c1ccc(C(=O)NCCN2CCCC2)cc1 returned DAX1 inh-1 1, DAX1 inh-2 0, hcDAF12 agonist 1, hgDAF-12 ag 2 and ssDAF12 agonist 1.1*.
CCc1cccc(-n2c(C)cc(O)cc2=O)c1 was read as DAX1 inh-2 0, hcDAF12 agonist -2, hgDAF-12 ag -3 and ssDAF12 agonist -1.
CCC(Cc1ccccc1)NC(=O)Cn1cccc1C(=O)c1ccccc1 (centres undefined) was read as DAX1 inh-1 -1, DAX1 inh-2 0, hcDAF12 agonist -3, hgDAF-12 ag 0 and ssDAF12 agonist -1.
For COC(=O)c1ccc(NC(=S)N2CCN(CCO)CC2)cc1 the results were DAX1 inh-1 -1, DAX1 inh-2 0, hcDAF12 agonist -3, hgDAF-12 ag 0 and ssDAF12 agonist -2.
`COc1ccccc1C1=NOC(Cn2c(=O)c3c(ncn3C)n(C)c2=O)C1` (centres undefined) gave DAX1 inh-1 0, DAX1 inh-2 0, hcDAF12 agonist 5, hgDAF-12 ag 1 and ssDAF12 agonist 0.9*.
CCOC(=O)[C@]12CCC=C1N(Cc1ccccc1)C(=O)[C@H](CC(=O)N1CCOCC1)C2 was read as DAX1 inh-2 4.3*, hcDAF12 agonist 2, hgDAF-12 ag 2 and ssDAF12 agonist -1.
COc1ccccc1N1CCN(C(=O)c2cc3c(s2)-c2ccccc2OC3)CC1 was read as DAX1 inh-1 2, DAX1 inh-2 0, hcDAF12 agonist 1, hgDAF-12 ag 3 and ssDAF12 agonist -1.
Screening CN1C(=O)Nc2cccc3cccc1c23 returned DAX1 inh-1 4.4*, DAX1 inh-2 0, hcDAF12 agonist 3, hgDAF-12 ag -2 and ssDAF12 agonist 0.
Screening COc1cc([N+](=O)[O-])cc(/C=N/NC(=O)Cn2nccc2C)c1O returned DAX1 inh-1 6.0*, DAX1 inh-2 -1, hcDAF12 agonist -1, hgDAF-12 ag -2 and ssDAF12 agonist -1.
Screening COc1cccc(NC(=O)C(C)OC(=O)c2n[nH]c3ccccc23)c1 (centres undefined) returned DAX1 inh-1 0, DAX1 inh-2 -1, hcDAF12 agonist 1, hgDAF-12 ag 11* and ssDAF12 agonist 0.
`CCOC(=O)C1=NN(c2ccc(C)cc2)CC1C(=O)OC` (centres undefined) gave DAX1 inh-1 0, DAX1 inh-2 0, hcDAF12 agonist -1, hgDAF-12 ag 0 and ssDAF12 agonist -1.
For CCC(=O)N1CCC1(C)C(=O)Nc1cc(-c2ccccc2)nn1C (centres undefined) the results were DAX1 inh-2 3, hcDAF12 agonist -1, hgDAF-12 ag 11* and ssDAF12 agonist -1.

From PubChem BioAssay
